Screening data deposited in PubChem by National Center for Advancing Translational Sciences (NCATS).
Many of the other results were omitted from the sample, so hits are more common in it than they were.
Pf Dd2 growth: inhibitors of Plasmodium falciparum Dd2 growth; P. falciparum Dd2 growth, SYBR Green, 72 h; hit rate 4.3% among 120,000; AID 1347417; Potency, µM (highest dose often 28.9 µM), without a hit: at the highest dose activity, negative = inhibition, usual class: inhibitors; active = well fitted inhibition curve with a large enough effect;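 note: plate controls were DMSO vehicle for no effect and reference drug for full effect; nearly all actives have a fitted effect of over 65% in size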
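Readout: SYBR Green fluorescence, 485 nm excitation, 535 nm emission, after ~16 h lysis at 37C. Before that, Dd2-infected red cells (2.5% hematocrit) grew 72 h with compound, 29 uM top final concentration.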
* marks the source's active call; other numbers are inactive results; i = inactive; [ ] = dose if it differs, or a comment. Potency is the fitted concentration of half-maximal effect.

SMILES | Pf Dd2 growth
COc1ccc(CN2Cc3cc(NC(=O)Cc4cccs4)ccc3OC(C)C2=O)cc1 (configuration not stated) | -5%
Cc1ccc(NCc2cccn2-c2nnc(N3CCC(C(=O)NCc4ccc(OC(C)C)cc4)CC3)s2)cc1 | -28%
COCCCNc1ncnc2onc(-c3ccc(F)cc3)c12 | 123%
Cc1ccc2c(c1)N1C(=O)OC[C@@H]1CCN(C(=O)CC(C)C)C2 | i
Cc1ccc(OCC(=O)N2CCC(Cc3nc(-c4ccccc4)no3)CC2)cc1 | i
O=C(c1ccccc1C(F)(F)F)N1CCc2nc3cc[nH]n3c(=O)c2C1 | 32%[5.79 µM]
COc1ccc(Cn2ccc3nc(C)c(C(=O)N4CCN(c5ccc(F)cc5)CC4)cc3c2=O)cc1 | -4%
COCC(=O)N(C1CCOCC1)C1CCN(C(=O)c2ccc(OC)cc2C)CC1 | 5%
O=C1c2cnc(-c3ccc(CO)cc3)nc2OCCN1Cc1ccc(F)cc1F | -41%[44.1 µM]
Cc1nc(CC2CCN(Cc3cc4n(n3)CCNC4)CC2)no1 | -5%
O[C@@H]1CC(CNC2CCC2)(COc2ccc(C(F)(F)F)cn2)C[C@@H]1O (some centres not stated) | i
CCOC(=O)Cn1c(=O)n(CC2CCCO2)c2nc(-c3ccccc3)nc(C(N)=O)c21 (configuration not stated) | -15%
Cc1ccccc1Cn1c2ccccc2c2cnn(CC(=O)NCc3ccccn3)c(=O)c21 | 0%
COc1ccc(C(=O)N2CCc3ccc(C(=O)NCc4ccccc4C)cc32)cc1 | i
COc1ccc(-c2ccc(NS(=O)(=O)c3ccccc3Cl)cc2)nn1 | 11µM*
CCC(=O)N1CCc2cc(Br)cc(S(=O)(=O)N3CCN(c4cc(C)ccc4C)CC3)c21 | 5%
COc1ccccc1CC(=O)N1CCC2(CC1)NC(=O)N(Cc1ccc(F)cc1)C2=O | -9%
C[C@H]1CCCN1C(=O)c1nnc(COc2cccc(C(F)(F)F)c2)n1-c1ccccc1 | i
Cn1cc(CN2CCCC23CCN(c2ccc(C(F)(F)F)cn2)CC3)cc1C#N | 5µM*
O=C(c1ccc2c(c1)OCO2)N1CCC(Cc2nc(-c3ccccc3)no2)CC1 | 5%
COCc1cc(N2CCc3onc(-c4cccc5ccccc45)c3C2)ncn1 | 14µM*
O=C(CC1CCCN(c2cnn(CC3CC3)c(=O)c2)C1)NCc1cc(F)ccc1F (configuration not stated) | i
CS(=O)(=O)N1CCCN(C(=O)C2CCC2)CCNC(=O)CC1c1ccccc1 (configuration not stated) | -15%
COc1cccc(Nc2ncc(-c3c(C)noc3C)c3c2OCC3)c1 | 5%[44.1 µM]
COc1ccc(-c2[nH]nc3ncc(-c4ccc(C)cc4)nc23)cc1F | 13µM*
SMILES | Pf Dd2 growth
CCN1CCN(CC(O)COc2cccc(CN(C)Cc3cc(C)on3)c2)CC1 (configuration not stated) | -11%
COc1cc2nc(Nc3ccc(C)c(C)c3)nc(N)c2cc1OC | 0.1µM*
COc1ccc(-c2oc3ncn4nc(-c5cccc(C)c5)nc4c3c2-c2ccc(OC)cc2)cc1 | 24%
COc1cccc(CN2CCCC3(CCN(C(=O)c4ccccn4)C3)C2=O)c1OC (configuration not stated) | 0%
O=C(c1cnc2c(O)cccn2c1=O)N1CCC2(CC1)OCCCC2O (configuration not stated) | -13%
CN1c2cc(C(=O)NCCc3ccccc3)ccc2C(=O)N2CCCC21 (configuration not stated) | -5%
CCOC(=O)CCNC(=O)N1CCC(N2C(=O)C3(CCCCC3)C2c2ccncc2)CC1 (configuration not stated) | -1%
CN(Cc1ccc(F)cc1)C1CCc2ccccc21 (configuration not stated) | -3%[44.1 µM]
Cc1ccc(C)c(NC(=O)CN2C(=O)C(C)(C)c3ccccc32)c1 | 10%
O=C(NC1CCCCCC1)c1ccc2c(c1)sc1nc(-c3ccccc3)cn12 | 10µM*
CCOC(=O)C1CCN(C(=O)c2ccc3c(c2)sc2nc(-c4ccc(OCC)cc4)cn23)CC1 | 8.9µM*
C[C@]1(O)CCN(C(=O)Cc2ccc3c(c2)OCO3)C[C@@H]1O | -8%
O=c1ccc(-c2cc(-c3cccc(N4CCOCC4)c3)cn3cncc23)c[nH]1 | 7.9µM*
CC(=O)Nc1ccc(S(=O)(=O)N[C@H]2CO[C@H]3[C@@H]2OC[C@H]3OC(=O)Nc2ccc(Oc3ccccc3)cc2)cc1 | 6.3µM*
COCCN1C(=O)CCc2cc(NC(=O)c3ccc(F)cc3)ccc21 | -13%
O=C(Nc1onc2c1CCCC2)c1ccccc1 | -6%
CCCNC(=O)C1COC2(CCN(C(=O)c3ccc(OC)cc3)CC2)N1C(=O)c1ccc(OC)cc1 (configuration not stated) | -4%
CNc1cc(-c2ccccc2C(=O)N(C(C)C)C(C)C)nc(N)n1 | -25%
COc1cccc(C(=O)N2CCCC(c3nn[nH]n3)C2)c1 (configuration not stated) | 40%
Cc1ccc(C2=Nc3ccccc3N(CC(=O)NCc3ccc(Cl)cc3)C(=O)C2)cc1C | -14%
COc1ccc(N2CCC(NC(=O)c3cccc(N(C)C)c3)C2=O)cc1 (configuration not stated) | -2%
Cc1ccc(-c2nnn3c2nc(N2CCC(C)CC2)c2ccccc23)cc1 | -11%
Cc1cc(NC(=O)c2ccc3c(c2)N(Cc2cccc(Cl)c2)C(=O)c2ccccc2S3(=O)=O)ccc1Br | 8.9µM*
CC(C)CCN1CCC2(C1)C(=NC1CCCCC1)NC(=O)N2c1cccnc1 (configuration not stated) | 77%
COCC1(CNc2cc(C3CC(O)C3)nc(C)n2)CCCC1 (configuration not stated) | -27%
SMILES | Pf Dd2 growth
COCc1cc(CNC(=O)C2(Oc3ccc(Cl)cc3)CCNCC2)[nH]n1 | 10%
COc1ccc(Cn2c(C3CCN(C(=O)C(C)c4ccccc4)CC3)n[nH]c2=O)cc1 (configuration not stated) | -11%
O=C(NC1CCN(c2cc(-c3ccc(F)cc3)[nH]n2)CC1)c1cc(F)ccc1Cl | i
COc1ccccc1CN(Cc1ccccc1OC)C[C@@H]1C=C(C)[C@H](Cc2nc3c(C)cccc3[nH]2)C[C@H]1C(C)C | -8%
Cc1cn2nc(C(=O)NCc3ccc(C(C)C)cc3)cc2c(N2CCCC2)n1 | i
Cc1ccc(CNC(=O)N2CCC(Cn3c(C)cnc3C3CCOCC3)CC2)cc1 | -24%
CC(=O)N1CC2(CCN(CC3CC3)C2)Cc2ccccc21 (configuration not stated) | -26%[44.1 µM]
COC(=O)c1ccccc1NC(=O)CSc1n[nH]c(C)n1 | 53%
O=C(C1CC1)N1CCN(Cc2ccccc2)CC(O)C1 (configuration not stated) | 11%
C[C@]1(O)CCN(Cc2ccc(-c3ccccc3C#N)o2)C[C@@H]1O | -6%
Cc1ccnc(N2CC3CCC(C2)N3CC(F)(F)F)c1[N+](=O)[O-] | 6%
N#Cc1ccc(C(=O)N2CCCC(n3cc(-c4nc(-c5ccccc5)no4)nn3)C2)cc1 (configuration not stated) | 4.5µM*
COc1ccc(N2C(=O)C3(CCCCC3)C2C(=O)NCCCN2CCCCC2)cc1 (configuration not stated) | 11µM*
